MITF TRPM1 HTS: activators of MITF-driven TRPM1 promoter reporter, primary screen, cell-based, SK-MEL-5, luciferase, single point. SK-MEL-5 TRPM1-promoter luciferase, 24 h; % of positive control, neutral wells = 0. activation, % at 12.5 µM. hit rate 0.75% among 300,000. AID 588334, 2011;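 active = mean activation of at least 80% with every replicate also reaching 80%; inconclusive = mean reaches 80% but some replicate falls short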;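 also: 0% = neutral control wells and 100% = parthenolide positive control wells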
TRPM1 prom inh: inhibitors of MITF-dependent TRPM1 promoter reporter, primary screen, cell-based, SK-MEL-5, single point, luciferase; inhibition, % at 12.5 µM; hit rate 0.83% among 330,000; SK-MEL-5 TRPM1 promoter luciferase, 24 h;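 active = mean inhibition across replicates of 60% or more, whatever share of single replicates reaches that level; inconclusive = some that reach 60%, reason not given; inactive = mean inhibition across replicates below 60%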
Wnt act: Wnt/beta-catenin pathway activators, primary screen, cell-based, plate reader, single point | Wnt/beta-catenin reporter cell assay, activator | activation, % at 9.35 µM | hit rate 1.2% among 300,000 | AID 743398, 2014; in the data active = activation above about 30%, passing the limit was not always enough; inconclusive = no clear call, values can overlap the other calls;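 also: 0% = neutral control wells and 100% = positive control wells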
LMP1 NFkB inh: EBV LMP1-driven NF-kappaB luciferase reporter inhibitors, primary screen, cell-based, luminescence, single point; LMP1-induced NF-kappaB luciferase reporter cells; inhibition, % at 12.5 µM; hit rate 0.69% among 350,000; AID 504558, 2011; in the data active = inhibition above about 41%; inconclusive = no clear call, values can overlap the other calls;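 also: 0% = neutral control wells and 100% = reference inhibitor control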
Statin myotox sup: suppressors of statin myotoxicity in C2C12 myotubes, primary screen, cell-based, single point, plate reader; AID 602340, 2012; rescue of ATP level, % at 7.49 µM; C2C12 myotubes + simvastatin, ATP luminescence, 48 h; scaled: DMSO 0, geranylgeraniol control 100; hit rate 0.78% among 330,000;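 active = mean ATP rescue above about 67%, or every replicate alone reaching that limit, limit read from the data, passing the limit was not always enough; inconclusive = no clear call, values can overlap the other calls; inactive = mean under the limit and some replicate under it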;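 also: myotubes were challenged with 10 µM simvastatin during compound exposure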
esBAF inh: Bmi1 luciferase reporter increase in mESCs, primary screen, esBAF inhibitor project, mouse ES cells, Bmi1 luciferase knock-in, single point. 24 h; 100% = twice the neutral-well signal. reporter increase, % at 12.5 µM. hit rate 2% among 350,000. AID 602393, 2012; in the data active = activation above about 40%; inconclusive = no clear call, values can overlap the other calls;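 also: 0% = median of the plate's neutral control wells and 100% = double that signal; a rise in the Bmi1 reporter signal indicates esBAF inhibition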
Numbers without * were called inactive; ? = inconclusive; / = no result given. Most compounds without a hit are left out; they make up all but 4% or so of the library.

SMILES | MITF TRPM1 HTS | TRPM1 prom inh | Wnt act | LMP1 NFkB inh | Statin myotox sup | esBAF inh
CCOc1nc(N2CCOCC2)nc(C)c1[N+](=O)[O-] | -6 | 4 | 33* | -4 | -3 | 4
COc1ccc2c(c1)oc(=O)c1cc(OC)ccc12 | 92* | -91 | 6 | -19 | 5 | 79*
COc1ccc(C(=O)Cc2ccc(F)cc2)c(OC)c1 | 74 | -70 | 23 | -20 | -3 | 76*
CCCCCC1CC(CC(=O)Nc2ccc([N+](=O)[O-])cc2)C(=O)O1 (stereo unspecified) | 3 | 0 | -2 | 1 | / | /
CCn1c(CCNC(=O)c2cccs2)nnc1SCC(=O)Nc1nc(-c2ccccc2)cs1 | / | 0 | / | 8 | -2 | 44*
C/C(=N/NC(=O)c1ccc(C(C)(C)C)cc1)c1ccccn1 | / | 22 | -3 | 47* | / | /
Clc1ccc2nc(-c3ccccc3)c(Cc3ccsc3)n2c1 | / | / | / | / | -2 | ?
C/C(=N\NC(=O)c1ccco1)c1ccc(NC(=O)c2ccccc2)cc1 | 70 | -64 | 3 | -14 | / | /
CCN(CC1COc2ccccc2O1)C(=S)Nc1ccccc1 (stereo unspecified) | -9 | 11 | / | 6 | -5 | -2
CCOc1ccccc1OCCOc1ccccc1OC(C)C | 6 | -4 | / | 2 | / | /
COc1ccc(/C(C)=C(\C#N)C(=O)OC(C)C)cc1OC | 12 | -11 | -2 | 0 | -8 | -1
Nc1nsc2ccccc12 | -24 | 26 | 5 | -19 | 120* | 1
Cc1nc(-c2ccc(NC(=O)Cc3ccccc3)cc2)cs1 | 65 | -60 | 4 | -18 | -53 | 49*
O=C(CSc1nnc(-c2ccncc2)n1Cc1ccco1)Nc1ccccc1Cl | 8 | -9 | -2 | -2 | / | /
CO[C@H]1CN(C)C(=O)c2ccc(NC(=O)c3cnccn3)cc2OC[C@H](C)N(C(=O)C2CC2)C[C@H]1C | / | / | / | / | -15 | 5
CSc1ncccc1C(=O)OCc1ccccc1 | 78 | -70 | / | 0 | 8 | ?
Cc1cc(NS(=O)(=O)c2ccc(NC(=O)c3oc4ccccc4c3C)cc2)no1 | -11 | 14 | / | 0 | 52 | -6
CC1=NOC(=O)/C1=C\c1ccc(-c2ccc(Cl)c(C(=O)O)c2)o1 | 0 | 3 | 0 | -9 | / | /
CCOC(=O)c1c(-c2ccccc2)oc2ccc(O)c(CN3CCCC3)c12 | 3 | -2 | / | -30 | -19 | -3
COc1ccc(-c2cnc3c(c2)C(=O)N([C@H](C)CO)C[C@@H](C)[C@H](CN(C)S(=O)(=O)c2ccc(OC)cc2)O3)cc1 | / | / | / | / | 16 | /
c1ccc2c(Nc3nc4c(s3)CCCC4)cccc2c1 | / | -44 | 35* | -23 | 13 | 39
O=C(CSc1nnc(-c2ccccc2)n1C1CCCCC1)Nc1ccc(S(=O)(=O)Nc2ccccn2)cc1 | -4 | 3 | / | -1 | -58 | -1
CC(C)CC1NC(=O)c2cc(Cl)ccc2-n2c1nc1ccc(F)cc1c2=O (stereo unspecified) | / | / | 0 | / | / | /
COc1ccc(Br)cc1/C=N/NC(=O)c1ccco1 | 3 | 2 | 7 | 0 | -4 | 1
CCC(=O)Oc1c(S(=O)(=O)c2ccc(C)cc2)c(C)nn1C(C)(C)C | / | 3 | -1 | 12 | 106* | -5
SMILES | MITF TRPM1 HTS | TRPM1 prom inh | Wnt act | LMP1 NFkB inh | Statin myotox sup | esBAF inh
CCCCCn1c(CN2CCN(CCO)CC2)nc2c1c(=O)n(C)c(=O)n2C | -4 | -3 | -2 | -5 | -8 | 2
COC(=O)c1ccc(CC(=O)c2ccc(O)cc2O)o1 | -22 | 19 | 1 | 0 | / | 4
COc1ccc(CCNc2oc(-c3ccco3)nc2C#N)cc1 | 9 | -12 | -5 | -6 | -14 | 5
Cc1c(C(=O)NC2CCOC2)oc2c(F)cccc12 (stereo unspecified) | ? | -79 | 1 | -32 | 20 | 70*
CN(C)c1ccc(C=c2c3cc(O)ccc3n3c2cc(-c2ccccc2)[n+]3C)cc1 | -90 | 90* | -5 | 12 | / | /
CC1CCCC(C)N1C(=O)c1cc(-c2cccs2)on1 (stereo unspecified) | 78 | -76 | / | 1 | -10 | 48*
CCN1CCN(CCNC(=O)c2ccc(/C=C3/Sc4ccccc4N(Cc4cccc(Cl)c4)C3=O)cc2)CC1 | -66 | 68* | 0 | -11 | / | /
CN1C(=O)c2cc(NC(=O)NC3CCCC3)ccc2OC[C@H]2O[C@H](CC(=O)NC3CCC3)CC[C@H]21 | / | / | / | / | 7 | 3
O=c1cc(CN2CCN(Cc3ccccc3)CC2)c2cc3c(cc2o1)CCC3 | -16 | 16 | -3 | 12 | 115* | 0
O=C(N/N=C/c1cc2c(cc1[N+](=O)[O-])OCO2)c1cccnc1 | 2 | -4 | 2 | -4 | 7 | -8
Cc1ccc(C(=O)Nc2ccc3c(c2)ncn3C)cc1 | 63 | -62 | 38* | -5 | -8 | 12
Cn1c(SCC(=O)Nc2cccc(S(=O)(=O)NC3=NCCCCC3)c2)nnc1-c1ccncc1 | 4 | -4 | -2 | -4 | / | /
c1ccc(-n2ncc3c(NCc4ccccn4)ncnc32)cc1 | 60 | -60 | 5 | -11 | -30 | 24
Cc1cccc(-c2nc(C#N)c(N3CCCCC3)o2)c1 | 72 | -70 | 15 | -16 | 1 | 50*
COc1ccc(C(CCNCc2ccc(N(C)C)cc2)c2ccccc2)cc1 (stereo unspecified) | -28 | 33 | 2 | 3 | -5 | 0
C=C1C(=O)OC2C1CCC(C)C1C=CC(=O)C12C (stereo unspecified) | -68 | 69* | -7 | -82 | 21 | -19
COc1ccc(OCc2cc(C(=O)N3CCC(OC)CC3)no2)c2ccccc12 | 33 | -29 | 22 | -44 | -2 | 70*
O=C(Nc1cc(Cl)ccc1N1CCOCC1)c1ccc(=O)[nH]c1 | 8 | -6 | -1 | 0 | 7 | -13
Cc1nc(COC(=O)c2c(C)nn(-c3ccccc3)c2C)cs1 | 86* | -75 | 28 | -10 | 6 | 58*
CC1CCCN(C(=O)CCc2nnc(-c3ccc4c(c3)OCO4)o2)C1 (stereo unspecified) | 22 | -22 | 14 | -28 | 0 | 42*
Cc1[nH]nc2c1/C(=N\O)CC(C)(C)C2 | / | -4 | 0 | -4 | 101* | 4
O=C1c2ccccc2C(=O)c2c(Nc3ccc(CCO)cc3)ccc(O)c21 | -16 | 15 | 3 | -7 | -8 | -8
Cc1c(C(=O)/C=C/c2cccs2)oc2ccc(F)cc12 | 23 | -17 | / | -3 | 36 | 63*

Bioassay records from PubChem BioAssay.
